Shown are actives, neighbours in structure and some others; about 18% of the full set was active somewhere.
VDR inhibitor: vitamin D3 receptor (human) inhibition. Potency, µM, inactives show max response, negative = inhibition, hits mostly inhibitors. P11473. hit rate 0.93% among 400,000. VDR-SRC2-3 peptide fluorescence polarization, 2 h. AID 504847
Target sequence (P11473 whole entry, looked up): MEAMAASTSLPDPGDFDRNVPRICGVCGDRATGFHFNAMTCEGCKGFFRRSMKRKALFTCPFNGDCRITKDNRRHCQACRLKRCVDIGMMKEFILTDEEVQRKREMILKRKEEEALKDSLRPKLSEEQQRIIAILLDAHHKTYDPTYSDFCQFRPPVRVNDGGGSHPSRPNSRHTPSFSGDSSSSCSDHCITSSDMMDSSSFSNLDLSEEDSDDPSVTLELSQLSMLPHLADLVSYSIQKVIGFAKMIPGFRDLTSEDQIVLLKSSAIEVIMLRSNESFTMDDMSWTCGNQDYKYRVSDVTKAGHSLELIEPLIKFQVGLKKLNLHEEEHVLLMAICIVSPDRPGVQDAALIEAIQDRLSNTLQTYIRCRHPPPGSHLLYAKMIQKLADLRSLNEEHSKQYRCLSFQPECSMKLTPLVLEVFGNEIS
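VDR–SRC2-3 interaction, FP format. Cmpds 23 nl via pintool, brief spin, 2 h ambient incubation.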
TDP1 cell noCPT: qHTS for Inhibitors of human tyrosyl-DNA phosphodiesterase 1 (TDP1): qHTS in cells in absence of CPT. DT40 Tdp1-/- hTDP1 cells, no CPT, ATP luminescence, 48 h. Potency, µM (titrated, usually from 46.2 µM), for the others: top-dose activity change, negative = growth inhibition, hits mostly inhibitors. hit rate 15% among 420,000. AID 686978, 2013; note: nearly all actives have a fitted effect of over 55% in size
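No-CPT arm: Tdp1-/-;hTDP1 DT40 cells (400/well) plus compounds, incubated ≥48 hr at 37 °C. Readout CellTiter-Glo luminescence.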
KAT2A inh: inhibitors of human GCN5L2 histone acetyltransferase; Q92830; GCN5L2 HAT assay, ThioGlo1 CoA-SH fluorescence; Potency, µM (highest dose often 58.9 µM), without a hit: top-dose activity change, negative = inhibition, most hits filed as inhibitors; hit rate 0.21% among 390,000
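Free CoA generated was detected with ThioGlo1 (50uM) fluorescence at Ex340nm/Em540nm, read immediately and after 20 min at room temperature. Enzyme, 20 nM in HEPES pH 7.5 buffer, saw compounds 15 min before adding 75uM H3(1-25) peptide and 70uM acetyl-CoA.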
DT40 TDP1 CPT: DT40-hTDP1 cell growth loss with CPT; chicken DT40 Tdp1-/-;hTDP1 cells + 20 nM CPT, ATP luminescence, 48 h; Potency, µM (doses to about 46.2 µM), inactives show top-dose activity change, negative = growth inhibition, usual class: inhibitors; hit rate 12% among 420,000; AID 686979; note: nearly all actives have a fitted effect of over 55% in size
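Cell growth measured by CellTiter-Glo luminescence after a minimum 48 h, 37 C compound exposure with 20 nM CPT in Tdp1-knockout DT40 cells stably expressing hTDP1, seeded 400/well; qHTS titration format.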
PLK1 PBD block: inhibitors of human PLK1 polo-box domain binding; AID 720504; hit rate 2.8% among 360,000; Potency, µM, inactives show max response, negative = inhibition, most hits filed as inhibitors; Plk1 PBD binding of FITC phosphopeptide, fluorescence polarization; note: series mostly up to about 57 µM; nearly all actives have a fitted effect of over 65% in size
TDP1 block: blocks human tyrosyl-DNA phosphodiesterase 1; Q9NUW8; recombinant TDP1, AlphaScreen DNA substrate cleavage; Potency, µM (titrated, usually from 130 µM), without a hit: at the highest dose activity change, negative = inhibition, usual class: inhibitors; hit rate 0.28% among 350,000; note: nearly all actives have a fitted effect of over 40% in size
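Signal: AlphaScreen proximity between streptavidin donor and anti-FITC acceptor beads on intact substrate. Reaction: Tdp1 1 nM, substrate 15 nM final, 5 min RT after 15 min compound preincubation.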
Numbers without * were called inactive; ? = inconclusive; . = no result given. Calls come from the whole dose curve; as a rule, active = well fitted curve in the direction sought with a large enough effect; inconclusive = small, poorly fitted or top-dose-only effect, or another doubt; inactive = no such curve, though single readings can be large; an effect the other way counts as inactive or inconclusive. % is set by controls: 0 for no effect and ±100 for the full control effect; potency is the fitted concentration of half-maximal effect.

SMILES	VDR inhibitor	TDP1 cell noCPT	KAT2A inh	DT40 TDP1 CPT	PLK1 PBD block	TDP1 block
COC(=O)[C@@]12CCCN1[C@H](c1ccc(-c3cccc(Cl)c3)cc1)[C@H]1C(=O)N(C)C(=O)[C@H]12	-2.0%	9.2µM*	3.6%	23.1µM*	1.9%	4.2%
COc1cc2nc(N3CCN(C)CC3)nc(NC3CCN(Cc4ccccc4)CC3)c2cc1OC	.	11.2µM*	.	11.2µM*	.	.
Cc1cc(Br)cc(C=Nc2ccc(N3CCOCC3)cc2)c1O	-14.1%	7.2%	.	11.7%	-0.3%	.
CCC(=O)N/C(N)=N/c1nc(C)c2cc(C)c(C)cc2n1	2.9%	?	?	-20.9%	12.7%	2.7%
O=C(NCc1cccc2ccccc12)c1cccs1	1.4%	?	-0.9%	?	0.2%	0.6%
CC(C)(C)C(=O)NCCc1nc2ccccc2n1CC(=O)c1ccccc1	-6.7%	?	1.1%	-23.4%	-9.3%	-3.9%
CCOc1ccc(C(=O)Nc2cccc(-c3nc4cccnc4s3)c2C)cc1OCC	14.4%	-9.3%	-6.2%	-5.9%	.	11.4%
CCCN(CC(=O)Nc1ccccc1C)C(=O)COC(=O)CSc1ccc([N+](=O)[O-])cc1	?	0.3%	3.9%	-8.1%	18.9µM*	1.0%
CN(CC(=O)NC(=O)NCc1ccco1)Cc1nc2ccccc2c(=O)[nH]1	3.1%	1.64µM*	-9.2%	4.61µM*	-21.6%	50.1µM*
C/C=C1\COC(C(=O)NCCN2CCOCC2)(C(F)(F)F)C=C1C=C1CCCCC1 (configuration not stated)	-12.9%	.	.	.	.	10.3%
O=C1/C(=C\c2cccnc2)SC(=S)N1C1CCS(=O)(=O)C1 (configuration not stated)	-8.5%	18.4µM*	-22.7%	3.66µM*	-18.7%	7.9%
Cc1ccc(-c2nc3ccc(C)cn3c2Cc2cccc(F)c2)cc1	.	?	.	?	4.7%	.
COc1ccc(-c2oc3ccccc3c2C#Cc2cncn2C)cc1	-18.8%	18.4µM*	-2.7%	16.4µM*	-5.5%	0.9%
COCCCNC(=O)c1c(N)n(-c2ccccc2)c2nc3ccccc3nc12	-7.6%	18.4µM*	-12.8%	?	-0.7%	-1.4%
CCCC(=O)NC(c1cccs1)c1cc(Cl)c2cccnc2c1O (configuration not stated)	-8.3%	2.91µM*	3.8%	5.17µM*	-2.0%	9.7%
O=C(c1cccs1)N1CCN(c2nnc(-c3ccccc3)c3ccccc23)CC1	8.2%	?	?	?	-9.5%	3.0%
COc1ccc(-c2cc(C(F)(F)F)n3ncc(-c4ccccc4)c3n2)cc1	6.4%	?	-10.5%	?	.	.
CCOc1cc(CNCCc2ccc(S(N)(=O)=O)cc2)ccc1OCC(=O)NC1CCCCC1	1.5%	23.1µM*	-1.7%	?	-5.9%	5.6%
COc1ccc(CCNC(=O)c2ccc(Cn3c(=O)c4ccccc4n(Cc4cccc(Cl)c4)c3=O)cc2)cc1OC	12.7%	10.3µM*	-13.0%	20.6µM*	.	3.6%
Cn1cccc([N+](=O)[O-])c1=O	.	-4.5%	.	-3.2%	-7.5%	.
COCC(=O)Nc1nnc(Cc2ccc(OC)c(OC)c2)s1	6.5%	-11.0%	-4.9%	-5.4%	-2.5%	3.8%
Cc1cccc2cc(CN(Cc3ccccc3)Cc3nnnn3Cc3ccccc3)c(=O)[nH]c12	-6.1%	12.6µM*	.	?	.	1.7%
COc1ccc(S(=O)(=O)NCc2ccncc2)cc1NC(=O)c1ccccc1F	-5.1%	-26.1%	-1.1%	?	-0.6%	-2.0%
Cc1c(C)n(Cc2ccccc2)c2ccc(C(=O)NCC(C)c3ccccc3)cc12 (configuration not stated)	8.7%	?	-3.3%	?	.	7.9%
CC(C)NC(=NCc1ccc(Cl)cc1Cl)Nc1ccccc1	-13.7%	5.17µM*	27.0%	13µM*	-9.5%	.
SMILES	VDR inhibitor	TDP1 cell noCPT	KAT2A inh	DT40 TDP1 CPT	PLK1 PBD block	TDP1 block
Cc1ccc(C(=O)N2CCCCC2)cc1NC(=O)c1nsc2ccccc12	9.4%	?	-14.1%	?	.	8.1%
Cc1c(Cl)cccc1-n1ncc(C(=O)Nc2ccc(F)cc2F)c1C1CCN(C(=O)OC(C)(C)C)CC1	0.9%	14.6µM*	-1.7%	?	.	7.4%
CCOC(=O)c1c(N/N=C/c2ccncc2)n[nH]c1C	0.2%	-22.0%	-2.4%	-5.8%	-5.5%	5.1%
O.O=C([O-])CC([S-])C(=O)[O-].[Au+].[Na+].[Na+] (configuration not stated)	.	0.1%	.	-21.5%	.	.
COc1cccc(C2c3c(ncn(-c4cccnc4)c3=N)Oc3ccc4ccccc4c32)c1 (configuration not stated)	.	.	.	.	.	1.8%
COc1ccccc1CNCc1ccc(C)cc1	-1.3%	0.1%	-6.6%	?	4.9%	.
COC(=O)C[C@@H]1C=C[C@@H](NC(=O)NC2CCCC2)[C@@H](CO)O1	.	0.3%	.	-21.3%	-3.6%	.
COc1ccc(OCC(=O)OCC(=O)NC2CCCCC2C)cc1 (configuration not stated)	-13.2%	-9.0%	-5.6%	-2.2%	-6.1%	-1.2%
CCC(NC(=O)c1ccccc1NC(=O)c1ccccc1)C(=O)NNC(=O)c1cccnc1 (configuration not stated)	-0.5%	-7.0%	-3.8%	2.5%	-6.5%	3.5%
Cc1csc2ncnc(NCCc3ccccn3)c12	0.4%	3.66µM*	-2.4%	6.51µM*	-5.8%	6.3%
COc1ccc(NC(=O)N(C)[C@H]2C[C@H]3c4[nH]c5ccccc5c4CCN3C(=O)[C@H]2[C@H](C)O)cc1	.	?	.	-24.9%	-16.1%	.
O=C1c2cccc3cc([N+](=O)[O-])cc(c23)C(=O)N1/N=C/c1ccc(O)cc1O	-18.2%	16.4µM*	-24.7%	?	-25.0%	5.0%
CC(C)c1cc(C(=O)N2CCN(C(c3ccccc3)c3ccccc3)CC2)no1	2.5%	?	-11.6%	?	0.8%	2.6%
OCC(S)CS (configuration not stated)	.	16.8µM*	.	?	.	.

Source: PubChem BioAssay
